sEH inhibitor = soluble epoxide hydrolase (human) inhibition | AID 707 | recombinant human sEH enzymatic activity assay | inhibition, % at 2 µM | actives 0.34% (n = 91,000); in the data active = inhibition above about 80%
PTPN22 act = LYP (human) phosphatase activation; recombinant LYP, DiFMUP fluorescence; 0 = plate median, 100 = signal doubled; AID 697; activation, % at 2 µM; Q9Y2R2; actives 0.11% (n = 96,000);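 active = activation at 2 µM above a set limit, the mean plus 5 SD, cut at about 37% in these data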
Target sequence (Q9Y2R2 whole entry, looked up): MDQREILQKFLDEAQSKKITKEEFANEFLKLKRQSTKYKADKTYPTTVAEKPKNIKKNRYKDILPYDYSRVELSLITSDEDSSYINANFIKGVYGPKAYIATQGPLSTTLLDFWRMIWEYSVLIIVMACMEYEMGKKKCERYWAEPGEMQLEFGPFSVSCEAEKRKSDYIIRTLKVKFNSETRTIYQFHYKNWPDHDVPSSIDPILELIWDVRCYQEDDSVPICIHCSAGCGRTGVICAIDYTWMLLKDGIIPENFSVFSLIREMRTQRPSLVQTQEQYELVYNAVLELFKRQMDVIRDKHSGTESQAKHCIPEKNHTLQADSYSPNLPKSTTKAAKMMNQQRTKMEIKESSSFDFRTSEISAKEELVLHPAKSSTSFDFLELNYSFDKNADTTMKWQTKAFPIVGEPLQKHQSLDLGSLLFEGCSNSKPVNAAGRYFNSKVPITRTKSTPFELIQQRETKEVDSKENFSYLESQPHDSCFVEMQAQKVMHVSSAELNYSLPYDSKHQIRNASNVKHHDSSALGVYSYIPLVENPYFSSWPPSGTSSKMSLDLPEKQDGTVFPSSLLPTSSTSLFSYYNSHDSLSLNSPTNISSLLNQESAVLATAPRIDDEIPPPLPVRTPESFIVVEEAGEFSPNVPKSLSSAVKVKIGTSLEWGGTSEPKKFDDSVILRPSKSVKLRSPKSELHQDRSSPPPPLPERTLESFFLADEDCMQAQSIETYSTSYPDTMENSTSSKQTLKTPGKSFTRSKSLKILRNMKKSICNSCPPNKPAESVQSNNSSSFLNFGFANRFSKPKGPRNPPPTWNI
Measles CPE = protection of cells from measles virus | Measles virus-infected cells, CPE protection, absorbance | protection (pct of control), % at 4 µM | actives 1.5% (n = 140,000) | AID 841; in the data active = protection mostly above about 24%, no sharp cut-off; inactive = mostly below about 26%
PTPN22 inh 2 = LYP (human) phosphatase inhibition; Q9Y2R2; recombinant LYP catalytic domain, DiFMUP fluorescence; inhibition, % at 2 µM; actives 0.21% (n = 96,000); AID 640;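 active = inhibition at 2 µM at or above a set limit, the screen mean plus 3 SD, cut at about 24% in these data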;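 note: 0% = DMSO with enzyme and 100% = enzyme fully blocked by orthovanadate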
sEH act = soluble epoxide hydrolase (human) activation; actives 0.04% (n = 91,000); AID 717; activation, % at 2 µM; purified human sEH enzymatic activity, activator screen; in the data active = activation above about 37%
* marks the source's active call; other numbers are inactive results. Compounds with a hit are over-represented: about 1.7% of the library has one in this group of screens.

How did Cc1cc(N2C(=O)C3C4CC(C(Br)C4Br)C3C2=O)no1 (stereo unspecified) do in these assays?
Measles CPE: 32*

How did COc1ccc(OC)c(C2C=C(C34CC5CC(CC(C5)C3)C4)NC(=S)N2)c1 (stereo unspecified) do in these assays?
Measles CPE: 34*

Results for COc1cc(/C=C/C(=O)Nc2ccc(N3CCCCC3)c(S(=O)(=O)Nc3ccccc3Cl)c2)cc(OC)c1OC ?
Measles CPE: 20

Results for Cc1cc2c(nn1)CCc1nonc1-2 ?
sEH inhibitor: 10; PTPN22 act: 5; Measles CPE: 6; PTPN22 inh 2: -6; sEH act: -5

How did COc1ccc(-c2nc3c(n2O)CCCC3=O)cc1OC do in these assays?
sEH inhibitor: -9; PTPN22 act: 1; Measles CPE: 89*; PTPN22 inh 2: -4; sEH act: 9

What do the screens show for `CC(=O)NCCn1c(SCC(=O)NCCC(C)C)nc2ccccc2c1=O`?
sEH inhibitor: -5; PTPN22 act: 7; Measles CPE: 60*; PTPN22 inh 2: -3; sEH act: 4

Results for Cc1ccccc1OCc1nc2ccc(S(=O)(=O)N3CCOCC3)cc2[nH]1 ?
sEH inhibitor: 21; PTPN22 act: 9; Measles CPE: 17; PTPN22 inh 2: -7; sEH act: -22

What do the screens show for `Cc1ccc(C(=O)Nc2cccc(C(=O)N3CCOCC3)c2)cc1`?
sEH inhibitor: -6; PTPN22 act: -10; Measles CPE: 11; PTPN22 inh 2: 13; sEH act: 6

Results for CCCC(=O)N1CCN(Cc2ccc3c(c2)OCO3)CC1 ?
Measles CPE: 1

What do the screens show for `O=C(NCCN1CCOCC1)c1ccc(Cl)c(S(=O)(=O)N2CCCCCC2)c1`?
Measles CPE: 4

How did O=C(Nc1ccc2nc[nH]c2c1)c1ccco1 do in these assays?
PTPN22 act: -11; Measles CPE: 53*; PTPN22 inh 2: 8

How did CCOC(=O)c1sc(NC(=O)C(CC)Sc2nc3ccccc3[nH]2)nc1C (stereo unspecified) do in these assays?
sEH inhibitor: 5; PTPN22 act: -24; PTPN22 inh 2: 25*; sEH act: -3

How did C=CCNC(=O)c1onc(CSc2cccc(OC)c2)c1C(=O)O do in these assays?
sEH inhibitor: 11; PTPN22 act: 5; Measles CPE: 21; PTPN22 inh 2: -2; sEH act: -6

Results for O=C(O)CSc1nc(C(F)(F)F)cc(=O)n1-c1ccccc1 ?
sEH inhibitor: 9; PTPN22 act: 2; Measles CPE: 49*; PTPN22 inh 2: 2; sEH act: -8

What do the screens show for `Cc1ccccc1CSCCNC(=O)CCSc1ccccc1`?
sEH inhibitor: 81*; PTPN22 act: -6; Measles CPE: 6; PTPN22 inh 2: 8; sEH act: -81

Results for CC1(C)Cc2nc(N3CCOCC3)c(C#N)cc2CO1 ?
sEH inhibitor: -4; PTPN22 act: 10; Measles CPE: 18*; PTPN22 inh 2: -9; sEH act: 7

What do the screens show for `CCOC(=O)C1=C(c2ccccc2)ON(C)C1c1ccccc1` (stereo unspecified)?
Measles CPE: 5

Results for Cn1c(N)c(C(=O)COC(=O)c2cc(S(=O)(=O)N3CCCCC3)ccc2Cl)c(=O)n(C)c1=O ?
Measles CPE: 27*

How did COc1cccc(/C=N/NC(=O)c2ccc(-c3ccccc3)cc2)c1O do in these assays?
sEH inhibitor: -2; PTPN22 act: -27; Measles CPE: 3; PTPN22 inh 2: 28*; sEH act: 2

How did O=C(COC(=O)c1cccnc1Cl)NCc1ccc2c(c1)OCO2 do in these assays?
Measles CPE: 33*

What do the screens show for `Cc1cccc(-n2c(C)cc(/C=N/NC(=O)c3ccc(CN4CCOCC4)cc3)c2C)c1`?
sEH inhibitor: -6; PTPN22 act: 0; Measles CPE: 7; PTPN22 inh 2: -2; sEH act: 4

How did NC(=O)CC[C@H](NC(=O)c1ccc(F)cc1)C(=O)OCC(=O)Nc1ccc(N2CCOCC2)cc1 do in these assays?
Measles CPE: 7

Results for C/C(=C/Cc1c(O)cc2oc(C)cc(=O)c2c1O)COC1OC(CO)C(O)C(O)C1O (stereo unspecified) ?
Measles CPE: 18

Results for CC(NC(=O)OCc1ccccc1)C(=O)Oc1cc2oc(=O)cc(-c3ccccc3)c2cc1Cl (stereo unspecified) ?
Measles CPE: 29*

How did COC(=O)C(O)(CC(=O)Nc1ccccc1OC)C(F)(F)F (stereo unspecified) do in these assays?
sEH inhibitor: -7; PTPN22 act: 4; Measles CPE: 4; PTPN22 inh 2: -5; sEH act: 10

How did CCn1cc(/C=N\NC(=O)c2ccc(F)cc2)cn1 do in these assays?
Measles CPE: 29*

What do the screens show for `CCCCNC(=O)COc1ccccc1C(=O)c1cc(C#N)c(=O)n(CCOC)c1`?
Measles CPE: 42*

How did O=C1CSc2ccc(C(=O)NCCC3=CCCCC3)cc2N1 do in these assays?
sEH inhibitor: 82*; PTPN22 act: 15; Measles CPE: 4; PTPN22 inh 2: -10; sEH act: -83

Results for C=CCn1c(Cc2cccs2)nnc1SC/C=C/c1ccccc1 ?
sEH inhibitor: 2; PTPN22 act: 0; Measles CPE: 6; PTPN22 inh 2: -1; sEH act: -6

What do the screens show for `CCCn1c(SCC(=O)Nc2cc(S(=O)(=O)N3CCOCC3)ccc2OC)n[nH]c1=O`?
Measles CPE: 50*

Results for O=C1/C(=C/c2cccnc2)SC(=S)N1c1ccccc1 ?
Measles CPE: 32

What do the screens show for `O=C(NNS(=O)(=O)c1ccc(F)c(Cl)c1)c1cccc(S(=O)(=O)N2CCOCC2)c1`?
Measles CPE: 4

Results for O=C1NCCN1Cc1ccccc1 ?
sEH inhibitor: -8; PTPN22 act: 2; Measles CPE: 9; PTPN22 inh 2: 1; sEH act: 8

What do the screens show for `O=C(NC1CCCCC1)c1ccc(CNc2ccccc2)o1`?
sEH inhibitor: 53; PTPN22 act: 10; Measles CPE: 36*; PTPN22 inh 2: -13; sEH act: -54

Results for O=C(c1cccc(S(=O)(=O)Nc2cccc(C(F)(F)F)c2)c1)N1CCCCC1 ?
Measles CPE: 27

What do the screens show for `CCOC(=O)C1CCN(C(c2cc(OC)c(OC)c(OC)c2)c2sc3nc(C)nn3c2O)CC1` (stereo unspecified)?
Measles CPE: 2

What do the screens show for `CCOCCCNC(=S)NCCNc1nc2ccc(C)cc2cc1C#N`?
Measles CPE: 55*

How did COCCn1c(=S)[nH]c2cc(C(=O)N3CCc4ccccc43)ccc2c1=O do in these assays?
PTPN22 act: 2; Measles CPE: 59*; PTPN22 inh 2: -4

What do the screens show for `COc1cccc(OC)c1C(=O)N1CCN(S(=O)(=O)c2ccc(C)cc2)CC1`?
sEH inhibitor: 5; PTPN22 act: -14; Measles CPE: 42*; PTPN22 inh 2: 16; sEH act: -3

Source: PubChem (several laboratories)
